High-throughput results (PubChem)
MT1-MMP txn act = activates MT1-MMP transcription; HT1080 MT1-MMP promoter luciferase reporter, luminescence, overnight; stronger effect = higher value; activation factor at 10 µM; 86,000 tested, 0.16% active;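 active means activation factor of at least 2 for MT1-MMP transcription at 10 µM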
ERa coact pot = enhances coactivator binding to human estrogen receptor alpha; TR-FRET ERalpha-LBD/SRC-Cy5 coactivator binding, 2 h; 100 = basal binding, no effect; coactivator binding (% of control), % at 25.6 µM; 86,000 tested, 1.3% active; in the data active means activity above about 200%;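 further: binding measured in presence of low estradiol as agonist stimulus; 0% = peptide alone without receptor and 100% = receptor with peptide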
ERb coact inh = ER-beta (human) coactivator binding inhibition | Q92731 | TR-FRET ER-beta LBD / SRC1-Cy5 peptide binding; receptor agonist-loaded with 1 µM estradiol | inhibition, % at 25.6 µM | 86,000 tested, 1.3% active | AID 633;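 active means compounds whose percent inhibition of the receptor-coactivator binding signal exceeds about 50% in the single-dose screen, limit read from the data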;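 further: 0% = receptor plus peptide wells without compound and 100% = peptide-only wells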
ERa coact inh = blocks coactivator binding to human estrogen receptor alpha. P03372. TR-FRET ER-alpha LBD / SRC-1 peptide, estradiol-bound. inhibition, % at 25.6 µM. 86,000 tested, 1.7% active. AID 629; in the data active means inhibition above about 50%;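 further: 0% = receptor plus peptide control and 100% = peptide only without receptor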
Calb biofilm kill = kills Candida albicans biofilms. 85,000 tested, 0.14% active. inhibition, % at 6 µM. C. albicans biofilm + clotrimazole, Alamar Blue;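 active means inhibition above 20%; inactive means inhibition below 20%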;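 further: preformed 24 hr biofilms exposed to compound for 48 hr; 0% = biofilm without compound and 100% = blank killed by clotrimazole plus chlorhexidine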
EphB4 antag = EphB4-ephrin-B2 interaction antagonism | EphB4 LBD / TNYL-RAW-Alexa532 peptide, fluorescence polarization | 97,000 tested, 0.15% active | inhibition, % at 7 µM | P54760;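 active means inhibition above the screen-wide mean inhibition plus 3 SD, cut at about 15% in these data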;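 further: 0% = DMSO wells and 100% = excess unlabeled TNYL-RAW peptide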
Starred values were filed as active, the others as inactive; . = not tested or not shown; [ ] = dose if it differs, or a comment. Hits are enriched below; roughly 3.2% of the tested compounds scored in any of these assays.

SMILES | MT1-MMP txn act | ERa coact pot | ERb coact inh | ERa coact inh | Calb biofilm kill | EphB4 antag
COC(=O)c1ccc(/C=N/NC(=O)CC(=O)NC(C)C)cc1 | . | . | . | . | . | 0.3
CC(=O)CC1(O)C(=O)N(CN2CCN(c3ccccc3)CC2)c2ccccc21 (stereo not drawn) | 1.1 | 125.2 | 1.2 | -6.5 | 9.2 | -3.4
COc1cccc(-c2nc(CS(=O)(=O)CC(=O)Nc3cc(C)ccc3C)c(C)o2)c1 | 1.1 | 213.8*[fluorescence artefact?] | 12.4 | 16.3 | 7.6 | -5.7
Cc1ccc(CNC(=O)CSc2nc3ccccc3c3nc(C)nn23)cc1 | . | . | . | . | . | -3.8
COc1ccc(-c2nn(C)c3sc(C(=O)NCc4ccco4)cc23)cc1OC | 1.1 | 64.2 | 58.9*[fluorescence artefact?] | 79.9*[fluorescence artefact?] | -2.2 | .
COc1ccc(NC(=O)c2cc3c(-c4ccc(OC)c(OC)c4)nn(C)c3s2)cc1OC | 1.1 | 91.8 | -1.5 | -4.9 | 2.6 | 1.9
COc1ccc(C)cc1NC(=O)c1cc2cc3ccc(C)cc3nc2o1 | 1.2 | 209.4* | -20.0 | 39.8 | 6.6 | -3.8
CCCCCC(=O)Nc1ccc2oc(-c3cccnc3)nc2c1 | 1.2 | 112.0 | -25.0 | -6.7 | 3.1 | 3.4
CC(=O)N1CCN(C2=Nc3cccc4cccc2c34)CC1 | 1.2 | 104.7 | -8.7 | -9.1 | 4.2 | .
CCOc1cc(-n2cnnn2)c(OCC)cc1NC(=O)c1cnccn1 | 1 | 137.5 | 25.8 | 54.5* | 2.8 | .
CN1CCc2c(sc3c2C(=O)NC(c2cn(Cc4ccccc4)c4ccccc24)N3)C1 (stereo not drawn) | 1.3 | 14.2 | 64.0*[fluorescence artefact?] | 89.6*[fluorescence artefact?] | -1.1 | 0.2
O=C(Cc1ccccc1)Nc1ccc2oc(-c3cccnc3)nc2c1 | 1.2 | 789.5* | -16.5 | -63.5 | 7.4 | 5.5
O=C(Nc1ccc2ccccc2c1)[C@H]1C[C@@H]1[C@H](NP(=O)(c1ccccc1)c1ccccc1)c1ccccc1 | 1 | . | . | . | . | .
CCOC(=O)COc1ccc2c(c1)C(=O)CC(C)(C)O2 | 1.1 | . | . | . | . | -8.9
COc1ccc(N=C2NC(=O)S/C2=C\c2ccc(N(C)C)cc2)cc1 | 1.4 | 37.0 | 51.9* | 53.5* | 0.4 | 9.5
O=C(OCC(=O)N1CCCC1)c1cncc(Br)c1 | 1.2 | 100.7 | 54.8* | -0.7 | 6.4 | 2.1
CCC(=O)c1coc2ccc(O)cc12 | 1.5 | 45.0 | 78.1*[fluorescence artefact?] | 67.1*[fluorescence artefact?] | 3.2 | -1.3
COc1ccc(CCN2CC34C=CC(O3)C(C(=O)NCc3ccccc3)C4C2=O)cc1OC (stereo not drawn) | 1.1 | . | . | . | . | 1.5
COc1ccccc1N/C(N)=N/c1nc(CSc2ccc(C)cc2)cc(=O)[nH]1 | 1 | 257.9*[fluorescence artefact?] | 30.4 | 48.2 | -5.2 | -11.9
COc1ccccc1C1CC(c2ccc(Cl)cc2)Nc2ncnn21 (stereo not drawn) | 1.1 | 90.8 | -3.2 | -21.5 | 0.7 | -0.1
Cc1c(NC(=O)CSc2nccn2C)c(=O)n(-c2ccccc2)n1C | . | . | . | . | . | 4.8
CCOC(=O)c1ccc(NC(=O)CC2SC(=NC)N(C)C2=O)cc1 (stereo not drawn) | 1.1 | 91.2 | -4.5 | -7.5 | -1.9 | 11.0
CCOc1ccc(Nc2oc(-c3ccccc3Cl)nc2C#N)cc1 | 1.1 | 22.8 | 30.6 | 70.5* | 0.0 | 1.4
Cc1ccc2nc(N3CCN(Cc4nnnn4Cc4ccccc4)CC3)c(C#N)cc2c1 | 1.2 | 372.4*[fluorescence artefact?] | 30.1 | 38.5 | 0.4 | -5.1
N#Cc1c(-c2ccc(Cl)cc2)nc2n(c1=O)CCCS2 | 1 | 140.2 | 0.7 | 5.5 | 0.6 | 3.9
SMILES | MT1-MMP txn act | ERa coact pot | ERb coact inh | ERa coact inh | Calb biofilm kill | EphB4 antag
Cc1ccc2[nH]c(=O)c(CN(CCc3ccccc3)C(=O)N3CCOCC3)cc2c1 | 1.2 | 97.9 | -0.2 | 1.0 | 6.7 | -6.8
Cc1cccc(/C=N/n2c(C)cc(C)c(C#N)c2=O)c1 | 1 | 111.4 | 10.9 | 16.5 | -2.7 | 11.0
COc1ccc(N2CCN(c3nc4c(c(=O)n(C)c(=O)n4C)n3Cc3ccccc3)CC2)cc1 | 1.2 | 91.6 | 3.1 | -24.4 | 10.4 | 3.3
CC(C)c1nnc(NC(=O)CCC(=O)NCc2ccc3c(c2)OCO3)s1 | 1 | 109.1 | 16.9 | -3.5 | 5.4 | -8.3
O=c1c2c([nH]c3ccccc13)C(=C1CCCC1)CC2 | 1.2 | 21.7 | 84.1* | 76.7*[fluorescence artefact?] | 3.5 | -0.9
Cc1ccc2nc(N3CCN(C)CC3)c(C#N)cc2c1 | 1.2 | 98.4 | -10.3 | 0.3 | 1.6 | -3.5
CCOC(=O)Cn1c(=O)oc2cc(S(=O)(=O)N3CCN(c4ccccn4)CC3)ccc21 | 1.1 | 244.9*[fluorescence artefact?] | 33.0 | 30.6 | -1.5 | -8.2
O=C(Cn1c(=O)n(Cc2ccco2)c(=O)c2c3c(sc21)CCCCC3)c1ccccc1 | 1.4 | 67.0 | 46.7 | 66.1* | 5.7 | 2.5
COc1ccccc1NC(=O)COC(=O)c1ccc(S(=O)(=O)NCc2ccco2)cc1 | 1.2 | 89.9 | 13.6 | 24.4 | 5.0 | 4.5
O=C(COC(=O)c1ccccc1S(=O)(=O)N1CCCCC1)NCC(F)(F)F | 1.3 | 128.6 | -2.0 | 0.5 | 6.0 | 4.5
O=C(CSc1nc2cc(Cl)ccc2s1)c1ccco1 | 1.4 | 72.8 | 8.0 | 12.3 | 7.2 | .
NC(=O)c1c(NC(=O)CSc2nnc(-c3ccco3)n2-c2ccccc2)sc2c1CCC2 | 1.1 | 28.3 | 82.2*[fluorescence artefact?] | 93.9*[fluorescence artefact?] | 4.5 | .
CC1CCOC2(O1)C(=O)N(CN1CCN(c3cccc(Cl)c3)CC1)c1ccccc12 (stereo not drawn) | 1.1 | 95.7 | 3.1 | 4.4 | 12.8 | -12.9
Cc1ccc(C)n1-c1cccc(C(=O)O)c1 | 1.2 | 327.6* | 25.5 | -0.4 | 6.0 | .
CCS(=O)(=O)Nc1cc(-c2nc3cccnc3s2)ccc1C | 1.6 | 122.0 | -2.6 | -12.4 | 0.4 | 0.3
Cc1ccc2cc(C#N)c(N3CCCN(S(=O)(=O)c4ccc(F)cc4)CC3)nc2c1 | 1.3 | 349.1*[fluorescence artefact?] | 51.3*[fluorescence artefact?] | 44.1 | -6.8 | -4.0
COC(=O)c1cc2sc(Cl)cc2n1CC(=O)Nc1ccc(OC)c(OC)c1OC | 1.1 | 108.7 | 24.8 | 53.6*[fluorescence artefact?] | 2.0 | -3.1
O=C(NC1CCCCC1)C(c1ccc2ncccc2c1)N(Cc1ccc2c(c1)OCO2)C(=O)c1cccs1 (stereo not drawn) | . | . | . | . | . | 1.0
Cn1c(=O)oc2cc(S(=O)(=O)Nc3ccc4c(c3)OCO4)ccc21 | 1.1 | 51.4 | 45.3 | 57.3*[fluorescence artefact?] | -3.9 | 4.9
COc1cc(NC(=O)c2ccc3c(c2)OCO3)c2ncccc2c1 | 1.4 | 136.9 | 13.0 | 13.7 | 0.5 | 3.9
COc1ccc(OCCCC(=O)NCC(C)C)cc1 | 1.1 | 107.6 | -4.7 | -0.6 | 64.5* | -3.5
COc1cc(OC)cc(C(=O)OCc2cc3ccccc3[nH]c2=O)c1 | 1.2 | 498.8*[fluorescence artefact?] | 7.7 | -12.3 | 4.1 | 6.6
CC(NC(=O)C1CC1)C(c1cccs1)N1CCN(c2ccccc2)CC1 (stereo not drawn) | 1.1 | 141.2 | 55.8*[fluorescence artefact?] | -7.0 | -1.4 | .
Cc1ccccc1Cn1c(CN2CCc3ccccc3C2)nc2c1c(=O)n(C)c(=O)n2C | 1.2 | 109.2 | 96.8*[fluorescence artefact?] | 3.4 | 6.9 | 4.1
CCc1nc2sc3ccccc3c(=O)c2c(=O)n1Cc1ccco1 | 1 | 57.1 | 68.0* | 75.7*[fluorescence artefact?] | 6.9 | .
